The campaign covered roughly 48,000 compounds. About 13,000 (27%) showed an effect of 50% or more. The list shows a part of the results.
The compounds below were run on Wolbachia pipientis (assay: Anti-Wolbachia Cell-Based Screen). Conditions: 5 µM.
Assay type: functional
Design: scale not given: in the data most compounds retested in dose-response had high values

SMILES | Percent Effect [%]
CNc1nccc(C2CCCCN2Cc2cnn3cccnc23)n1 (stereo unspecified) | 117.1
COc1ncc(NS(=O)(=O)c2ccc(F)cc2F)cn1 | 7.047
CN(Cc1nccn1C)C1CCCN(CCCc2ccccc2)C1 (stereo unspecified) | 7.706
Cc1nc(C)n(CC2CN(CCOCC(F)(F)F)CCO2)n1 (stereo unspecified) | -2.106
CC(CNC(=O)c1cc(C2CC2)on1)N1CCc2ccccc21 (stereo unspecified) | 110.3
CCc1ncc2c(n1)CN(Cc1nc(-c3ccsc3)oc1C)CC2 | 1.537
CC(C)Oc1ncc(C(=O)N2CCCC(C(=O)O)C2)cc1Cl (stereo unspecified) | -16.5
Fc1ccc(Cc2cccc(C3CCN(C4CCOCC4)CC3)n2)cc1 | 122.8
O=S(=O)(CC1CC1)c1ncc(CN2CCOCC2)n1CC1CCCO1 (stereo unspecified) | 1.621
Cc1cc(C(=O)N2CCCC2)ccc1NS(C)(=O)=O | -1.573
CN(Cc1cnn(C)c1)c1nccc(-c2cc(C(=O)O)ccn2)n1 | 109.1
Cc1nc(C(=O)N2CCOC(Cc3ccccc3)C2)co1 (stereo unspecified) | 119.2
Cc1ccc(-n2cc(CN3CCOCC3)c(-c3cccc(C)c3)n2)cc1 | 0.1947
COCCN1CCCn2cnc(CNC3CCCC3)c2C1.Cl.Cl | -22.39
CCc1nc(N)nc(NCc2cnn3cccnc23)c1C | -10.8
O=C(O)C(F)(F)F.O=C(O)[C@]12CCCN(Cc3cccs3)C[C@H]1CN(c1ncccn1)C2 | 1.756
Cn1ccc(CN2CCC(NC(=O)Cc3ccccc3)CC2)cc1=O | -4.576
CN(C)C(=O)CN1CCC2(CCCN(Cc3cccs3)C2)C1=O.O=C(O)C(F)(F)F (stereo unspecified) | -0.327
O=C(CN1CCCC1Cn1cncn1)Nc1cccnc1 (stereo unspecified) | -2.58
Cc1cccc(-c2ccc(C(=O)NCC3CCOC3)c(=O)[nH]2)c1 (stereo unspecified) | 2.342
Cc1nc(CN2CCCC(c3cc(C(N)=O)[nH]n3)C2)oc1C (stereo unspecified) | 110.2
O=C(c1ccc(N2CCCCCC2)nn1)N1CCc2ccccc21 | 130.8

SMILES | Percent Effect [%]
Cc1noc(C)c1CN(C)C(=O)CCOc1ccc(Cl)cc1 | 13.27
Cc1noc(-c2ccnc(N3CCC(N4CCCC4)CC3)c2)n1 | -2.845
NC(=O)c1ccc(C(=O)N2CCCCC2C2OCCO2)cc1 (stereo unspecified) | -10.24
CCS(=O)(=O)c1ccc2oc([C@H]3CCN(Cc4cccnc4)C3)nc2c1 | -5.049
CCn1ncc(S(=O)(=O)N[C@@H]2CCC[C@@H](n3ccnc3)[C@@H]2O)c1C | 136.1
CNC(=O)C1(c2cnccn2)CCCN1C(=O)c1cccc(F)c1 (stereo unspecified) | 96.69
Cc1cnn(CC2CCN(CC(O)CN3CCC(C)CC3)CC2)c1 (stereo unspecified) | 0.7757
CN(C)c1nccc(NCc2cc(-c3ccco3)n[nH]2)n1 | 126.3
Cc1cc(C(=O)N[C@H]2CC[C@@]3(CCC(=O)N3)CC2)no1 | -22.87
CC(C)c1noc(CN(Cc2ccccc2F)C2CC2)n1 | 5.507
Cc1nn(C)c(Oc2ccc(Cl)cc2)c1CN1CCC(CN)C1 (stereo unspecified) | -7.014
CC(C)C(O)CNC(=O)CCCc1ccccn1 (stereo unspecified) | -2.211
CN1CCCCC12CCN(c1nncs1)C2 (stereo unspecified) | -10.05
Cc1ncc(CNC(=O)CCc2ccccc2F)c(C2CCCN2C)n1 (stereo unspecified) | 94.99
Cc1ccccc1C(O)CNC(=O)Cc1ccc(F)cc1 (stereo unspecified) | -16.74
Cc1ccc(OCC(=O)NCC(F)(F)F)nc1 | -4.389
CN1CCN(C(=O)c2cc3c(s2)CCN3C(=O)C2CC2)CC1 | -4.007
CCC(Nc1nccc(C2CCCC2)n1)c1ccncc1 (stereo unspecified) | -45.04
COc1cccc(OCC2CCCN(C(=O)c3cnc(C)nc3O)C2)c1 (stereo unspecified) | -22.18
CC(=O)N1CCN(C(=O)CCNc2snc(Cl)c2C#N)CC1 | -5.282
CN(CC1CCN(CCO)CC1)CC(O)c1ccc(F)cc1F (stereo unspecified) | 7.101
CCOc1ncnc2c1CCN(S(=O)(=O)c1ccccc1)CC2 | 89.01

SMILES | Percent Effect [%]
Cc1ccc(CN2CCC3(CC2)C(c2ccccc2)CC(=O)N3C)o1.O=C(O)C(F)(F)F (stereo unspecified) | 104.4
Cc1cc(=O)c(C(=O)N(C)Cc2ccc(Cl)c(F)c2)c[nH]1 | 0.1621
Cc1cc(N2CCN(Cc3ccc(C)o3)CC2)cc(C)n1 | 4.051
Cn1cccc1-c1cc(C(=O)N2CCCC2c2cccnc2)[nH]n1 (stereo unspecified) | -7.739
Cn1cc(CN2CCCCC2c2ccc(-c3cccc(F)c3)nc2)cn1 (stereo unspecified) | 28.65
Cc1cc(C(=O)N2CC[C@H]3[C@H]2CCN3S(C)(=O)=O)c(C)o1 | 109.3
Cn1cc(C2CC(=O)NC23CCN(C(=O)c2cccnc2)CC3)cn1.O=C(O)C(F)(F)F (stereo unspecified) | 11.55
CCn1ccnc1C1CCN(Cc2c(F)cccc2F)CC1 | 1.845
CCn1nc(CC(C)C)cc1C(=O)N1CCC2(CC1)[C@H](O)C[C@@H]2O | -14.19
CN(Cc1coc(-c2ccccc2)n1)CC1CCCN1c1cccnn1 (stereo unspecified) | 26.49
Cc1nc2c(c(C)c1CC(=O)Nc1ccnn1C(C)C)c(=O)[nH]n2C | -7.188
CCOCC1CN(S(C)(=O)=O)Cc2cnn(C)c21 (stereo unspecified) | -13.89
Cc1nn(C)c(C)c1CC(=O)NCc1cccnc1N1CCOCC1 | 92.54
NC(=O)CN1CCC2(CC1)CC(=O)c1ccc3ccccc3c1O2 | 103.8
CSc1ccsc1C(=O)NS(=O)(=O)c1ccc(F)cc1 | -34.42
CC(C)CN(Cc1ccc(C(F)(F)F)nc1)Cc1cnn(C)c1 | -7.949
CCC(=O)N1CCC2(CC1)CC(CC(=O)N(C)C)c1ccc(F)cc12 (stereo unspecified) | 103
O=C1CCc2cc(S(=O)(=O)NC(=O)c3ccc4c(c3)COC4)ccc2N1 | -36.98
O=C(O)C(F)(F)F.O=C(O)C(F)(F)F.c1cncc(C2COC3(CCN(Cc4nccs4)CC3)C2)c1 (stereo unspecified) | 106.4
CC(C)(C)CCS(=O)(=O)NCCc1csc(N2CCCC2)n1 | -17.7
CCc1ccc(S(=O)(=O)N2CC3(COC(C)(C)OC3)C2)s1 | -8.267
Cc1nnc(NC(=O)N2CCN(Cc3ccc(F)cc3)C(=O)C2)s1 | -5.387

Source: ChEMBL document CHEMBL3988442, “University of Dundee, Small-Polar-MMV Screening Library” (2021)
